# Laboratory results as given in paper PMC5540273 (PLoS ONE, 2017).
# What was measured:
# Conditions in all cases: concentration: 1 μM, replicates: in singlicate; n = 1
# SIK2 = tested on: SIK2
# SIK = tested on: SIK
# SLK = tested on: SLK
# SNARK = tested on: T1, SNARK
# T1 construct: gene NUAK2
# SNRK = tested on: SNRK
# SRC = tested on: SRC
# SRMS = tested on: SRMS
# SRPK1 = tested on: SRPK1
# SRPK2 = tested on: SRPK2
# SRPK3 = tested on: SRPK3
# STK16 = tested on: STK16
# STK33 = tested on: STK33
# STK35 = tested on: STK35
# STK36 = tested on: STK36
# STK39 = tested on: STK39
# SYK = tested on: SYK
# SgK110 = tested on: SgK110
# TAK1 = tested on: T2, TAK1
# T2 construct: gene MAP3K7
# TAOK1 = tested on: TAOK1
# TAOK2 = tested on: TAOK2
# 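Also: KINOMEscan kinase panel screen.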
SMILES,%Inh (SIK2),%Inh (SIK),%Inh (SLK),%Inh (SNARK),%Inh (SNRK),%Inh (SRC),%Inh (SRMS),%Inh (SRPK1),%Inh (SRPK2),%Inh (SRPK3),%Inh (STK16),%Inh (STK33),%Inh (STK35),%Inh (STK36),%Inh (STK39),%Inh (SYK),%Inh (SgK110),%Inh (TAK1),%Inh (TAOK1),%Inh (TAOK2)
Fc1cccc(COc2nnc(-c3ccc4c(c3)CCO4)o2)c1,0%,0%,0%,0%,0%,0%,5%,0%,0%,7%,7%,2%,4%,7%,0%,0%,0%,7%,0%,0%
Cn1ccc2ncnc(Oc3ccc(NC(=O)Nc4ccccc4)cc3)c21,27%,0%,22%,19%,33%,11%,0%,0%,0%,9%,9%,17%,17%,0%,0%,12%,2%,4%,0%,0%
O=C(Nc1n[nH]c2nc(-c3nccs3)c(Br)cc12)C1CC1 [SB-742251],0%,6%,0%,0%,0%,0%,0%,19%,21%,0%,61%,0%,0%,1%,21%,0%,4%,0%,0%,0%
CCn1c(-c2ccccn2)nc2cnccc21 [SB-736398],3%,0%,8%,0%,0%,79%,0%,0%,27%,5%,0%,0%,1%,0%,31%,0%,15%,0%,0%,33%
CN1C(=O)C(Nc2ccc(Cl)c(C(=O)O)c2)=C(c2ccc(Cl)cc2)C1=O [SB-404290],0%,0%,13%,8%,0%,0%,19%,20%,12%,15%,0%,0%,4%,0%,0%,28%,0%,0%,11%,5%
Cc1ccc(NC(=O)Nc2cc(C(C)(C)C)nn2-c2ccccc2)cc1 [GSK1014915],4%,0%,44%,0%,0%,2%,0%,21%,0%,2%,0%,0%,0%,0%,2%,28%,0%,0%,0%,0%
O=C(Nc1ccccc1)Nc1cccc(Oc2ccc3nccn3n2)c1,12%,0%,12%,0%,0%,0%,0%,0%,3%,29%,0%,1%,11%,0%,0%,12%,40%,0%,0%,0%
Cc1cc(N2Cc3ccccc3C2)nc(Nc2ccc(S(=O)(=O)N3CCOCC3)cc2)n1.Cl [GSK1669917],0%,0%,0%,10%,0%,0%,0%,0%,0%,0%,0%,0%,0%,4%,0%,35%,0%,0%,0%,0%
Cn1cncc1-c1ccc2ncnc(Nc3ccc(OCc4ccccc4)cc3)c2c1 [GW320571],13%,6%,19%,0%,86%,2%,0%,0%,0%,25%,5%,20%,10%,0%,7%,0%,0%,0%,0%,0%
Cc1nnc(-c2ccc3occ(-c4ccc(S(C)=O)cc4)c3c2)[nH]1 (stereo not shown),19%,7%,50%,11%,0%,9%,0%,27%,0%,0%,11%,0%,22%,3%,0%,0%,0%,7%,0%,0%
NC(=O)c1nnc2ccccc2c1N,6%,9%,0%,67%,14%,6%,0%,45%,0%,32%,2%,11%,10%,0%,27%,1%,0%,19%,20%,28%
